Measurements published in publication PMC7862700, “An all-to-all approach to the identification of sequence-specific readers for epigenetic DNA modifications on cytosine”.

Tests used:
Test in all cases: DAPPL (digital affinity profiling via proximity ligation, sequencing); 10 mM Tris-HCl pH 7.5, 50 mM NaCl, 1 mM DTT, 4% glycerol, room temperature, 30 min; GST-TFs on glutathione beads, 16-mer random dsDNA library, 0.1% formaldehyde crosslink after washing; high values mean tight binding
FLI1 = target: T1, FLI1 (Homo sapiens, UniProt Q01543 1-452); conditions: protein: recombinant; tags: N-terminal GST; dsDNA, one strand shown
T1 sequence: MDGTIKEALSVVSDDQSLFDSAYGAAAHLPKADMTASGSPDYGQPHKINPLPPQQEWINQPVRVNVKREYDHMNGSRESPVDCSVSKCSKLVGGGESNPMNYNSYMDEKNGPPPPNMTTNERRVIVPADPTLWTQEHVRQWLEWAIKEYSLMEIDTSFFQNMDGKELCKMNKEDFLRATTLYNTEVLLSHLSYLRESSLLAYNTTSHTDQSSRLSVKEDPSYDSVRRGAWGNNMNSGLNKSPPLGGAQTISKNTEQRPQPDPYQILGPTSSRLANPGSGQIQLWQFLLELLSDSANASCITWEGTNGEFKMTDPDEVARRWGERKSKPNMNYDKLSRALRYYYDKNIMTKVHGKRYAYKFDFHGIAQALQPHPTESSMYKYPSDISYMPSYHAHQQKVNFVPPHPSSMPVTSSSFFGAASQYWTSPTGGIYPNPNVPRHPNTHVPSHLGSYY
Procedure, shortened: (§1)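 Beads coated with glutathione captured GST-fused human transcription factors that had been expressed in yeast, and the factors were then given DNA barcodes and pooled with a tag-only sample. The pools were incubated with 200 nmole of a random double-stranded 16-mer DNA library in Tris/NaCl/DTT/glycerol buffer for 30 min at room temperature, washed, crosslinked with 0.1% formaldehyde and proximity-ligated with BsaI/T4 ligase at 37 °C for 1 h. PCR amplification and Illumina NextSeq500 sequencing came last. Binding signal is each hexamer's read frequency for a factor divided by its frequency for the tag-only sample.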

ELK1 = target: T2, ELK1 (Homo sapiens, UniProt P19419 1-428); conditions: protein: recombinant; tags: N-terminal GST; dsDNA, one strand shown
T2 sequence: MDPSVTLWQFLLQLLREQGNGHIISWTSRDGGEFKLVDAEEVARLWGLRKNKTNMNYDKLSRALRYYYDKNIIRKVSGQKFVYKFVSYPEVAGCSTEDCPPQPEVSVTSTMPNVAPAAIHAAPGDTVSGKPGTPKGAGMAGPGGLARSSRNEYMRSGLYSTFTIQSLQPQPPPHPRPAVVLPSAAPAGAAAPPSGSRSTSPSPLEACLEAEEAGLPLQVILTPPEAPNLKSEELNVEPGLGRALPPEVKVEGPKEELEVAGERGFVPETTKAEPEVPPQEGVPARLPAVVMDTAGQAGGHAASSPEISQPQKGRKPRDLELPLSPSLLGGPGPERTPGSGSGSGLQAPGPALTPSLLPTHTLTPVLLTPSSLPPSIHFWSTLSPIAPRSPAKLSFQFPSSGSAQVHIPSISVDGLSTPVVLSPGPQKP
Procedure, shortened: as §1

GABPA = target: T3, GABPA (Homo sapiens, UniProt Q06546 1-454); conditions: protein: recombinant; tags: N-terminal GST; dsDNA, one strand shown
T3 sequence: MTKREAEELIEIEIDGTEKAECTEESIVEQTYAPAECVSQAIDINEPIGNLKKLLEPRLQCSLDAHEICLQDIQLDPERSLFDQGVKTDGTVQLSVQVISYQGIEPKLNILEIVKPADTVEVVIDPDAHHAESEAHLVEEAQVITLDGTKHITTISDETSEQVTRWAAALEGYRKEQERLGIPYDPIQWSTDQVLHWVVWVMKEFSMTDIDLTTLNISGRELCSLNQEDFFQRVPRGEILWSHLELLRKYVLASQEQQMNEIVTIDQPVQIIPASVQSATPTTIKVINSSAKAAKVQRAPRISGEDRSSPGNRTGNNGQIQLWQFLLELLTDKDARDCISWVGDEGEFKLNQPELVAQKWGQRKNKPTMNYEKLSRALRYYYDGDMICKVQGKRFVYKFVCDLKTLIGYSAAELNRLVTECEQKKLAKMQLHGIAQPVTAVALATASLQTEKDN
Procedure, shortened: as §1

ERG = target: T4, ERG (Homo sapiens, UniProt P11308 1-479); conditions: protein: recombinant; tags: N-terminal GST; dsDNA, one strand shown
T4 sequence: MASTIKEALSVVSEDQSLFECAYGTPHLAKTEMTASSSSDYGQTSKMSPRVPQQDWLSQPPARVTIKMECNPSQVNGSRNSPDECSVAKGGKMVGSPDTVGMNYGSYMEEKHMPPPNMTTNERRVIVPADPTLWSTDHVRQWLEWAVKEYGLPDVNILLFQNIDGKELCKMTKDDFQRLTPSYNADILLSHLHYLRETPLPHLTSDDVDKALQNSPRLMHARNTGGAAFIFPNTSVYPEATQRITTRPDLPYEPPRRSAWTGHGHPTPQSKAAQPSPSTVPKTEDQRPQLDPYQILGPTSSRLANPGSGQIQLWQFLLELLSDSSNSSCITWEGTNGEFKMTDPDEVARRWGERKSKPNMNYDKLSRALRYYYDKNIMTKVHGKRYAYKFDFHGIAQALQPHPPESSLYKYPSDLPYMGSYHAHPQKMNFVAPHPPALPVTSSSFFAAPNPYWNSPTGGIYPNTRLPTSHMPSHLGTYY
Procedure, shortened: as §1

ELF1 = ELF1 (Homo sapiens, UniProt P32519 1-619); conditions: protein: recombinant; tags: N-terminal GST; dsDNA, one strand shown
Sequence of ELF1 (P32519 whole entry): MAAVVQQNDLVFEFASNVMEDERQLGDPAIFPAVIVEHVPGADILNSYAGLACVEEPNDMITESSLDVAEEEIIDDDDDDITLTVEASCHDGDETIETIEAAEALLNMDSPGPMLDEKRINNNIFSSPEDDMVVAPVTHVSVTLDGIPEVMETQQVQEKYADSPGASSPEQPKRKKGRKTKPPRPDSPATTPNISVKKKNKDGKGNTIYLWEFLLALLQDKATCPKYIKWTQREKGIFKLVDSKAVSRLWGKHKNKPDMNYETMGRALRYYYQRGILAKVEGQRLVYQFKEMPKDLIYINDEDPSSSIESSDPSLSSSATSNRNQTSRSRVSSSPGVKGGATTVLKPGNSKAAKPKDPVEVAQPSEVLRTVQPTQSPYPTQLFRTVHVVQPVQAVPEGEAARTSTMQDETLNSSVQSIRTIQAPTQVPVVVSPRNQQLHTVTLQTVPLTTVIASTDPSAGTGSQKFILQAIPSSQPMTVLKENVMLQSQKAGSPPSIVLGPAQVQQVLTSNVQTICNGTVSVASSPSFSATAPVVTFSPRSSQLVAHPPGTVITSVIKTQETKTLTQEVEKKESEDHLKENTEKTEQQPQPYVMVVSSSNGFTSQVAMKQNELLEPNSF
Procedure, shortened: as §1

EHF = target: T5, EHF (Homo sapiens, UniProt Q9NZC4 1-300); conditions: protein: recombinant; tags: N-terminal GST; dsDNA, one strand shown
T5 sequence: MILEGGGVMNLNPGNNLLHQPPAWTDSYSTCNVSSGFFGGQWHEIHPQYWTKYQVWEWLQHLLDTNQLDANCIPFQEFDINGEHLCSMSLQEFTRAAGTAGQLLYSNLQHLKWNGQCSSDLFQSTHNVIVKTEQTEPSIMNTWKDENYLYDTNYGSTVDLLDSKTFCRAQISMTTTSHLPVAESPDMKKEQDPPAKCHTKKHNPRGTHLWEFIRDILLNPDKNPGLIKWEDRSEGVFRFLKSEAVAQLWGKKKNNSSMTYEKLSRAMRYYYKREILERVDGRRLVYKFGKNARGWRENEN
Procedure, shortened: as §1

SPI1 = SPI1 (Homo sapiens, UniProt P17947 1-270); conditions: protein: recombinant; tags: N-terminal GST; dsDNA, one strand shown
Procedure, shortened: as §1

SPIB = SPIB (Homo sapiens, UniProt Q01892 1-262); conditions: protein: recombinant; tags: N-terminal GST; dsDNA, one strand shown
Sequence of SPIB (Q01892 whole entry): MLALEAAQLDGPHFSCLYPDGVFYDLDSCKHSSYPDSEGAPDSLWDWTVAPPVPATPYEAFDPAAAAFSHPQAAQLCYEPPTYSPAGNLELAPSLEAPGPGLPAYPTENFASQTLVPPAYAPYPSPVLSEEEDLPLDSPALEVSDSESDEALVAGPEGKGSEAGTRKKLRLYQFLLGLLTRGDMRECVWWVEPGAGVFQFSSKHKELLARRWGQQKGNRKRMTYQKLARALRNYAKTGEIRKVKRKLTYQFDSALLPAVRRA
Procedure, shortened: as §1

ELK3 = target: T6, ELK3 (Homo sapiens, UniProt P41970 1-407); conditions: protein: recombinant; tags: N-terminal GST; dsDNA, one strand shown
T6 sequence: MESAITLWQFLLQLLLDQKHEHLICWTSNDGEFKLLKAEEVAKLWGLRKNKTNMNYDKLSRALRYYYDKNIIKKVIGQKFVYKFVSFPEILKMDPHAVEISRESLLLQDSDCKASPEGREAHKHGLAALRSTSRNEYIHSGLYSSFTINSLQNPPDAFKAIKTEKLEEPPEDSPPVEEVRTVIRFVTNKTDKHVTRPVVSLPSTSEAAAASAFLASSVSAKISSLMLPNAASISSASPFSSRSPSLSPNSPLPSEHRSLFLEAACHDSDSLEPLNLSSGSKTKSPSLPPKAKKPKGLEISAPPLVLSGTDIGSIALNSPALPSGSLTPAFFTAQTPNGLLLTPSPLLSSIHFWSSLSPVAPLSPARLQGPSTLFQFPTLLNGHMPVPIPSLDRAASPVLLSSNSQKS
Procedure, shortened: as §1

FEV = target: T7, FEV (Homo sapiens, UniProt Q99581 1-238); conditions: protein: recombinant; tags: N-terminal GST; dsDNA, one strand shown
T7 sequence: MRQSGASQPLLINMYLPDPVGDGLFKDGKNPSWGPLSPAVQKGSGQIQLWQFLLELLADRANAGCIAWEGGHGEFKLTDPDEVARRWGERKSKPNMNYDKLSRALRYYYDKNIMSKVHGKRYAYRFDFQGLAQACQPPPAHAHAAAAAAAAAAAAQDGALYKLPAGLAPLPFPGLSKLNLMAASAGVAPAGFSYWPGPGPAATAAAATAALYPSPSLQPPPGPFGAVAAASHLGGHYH
Procedure, shortened: as §1

ETV5 = ETV5 (Homo sapiens, UniProt P41161 1-510); conditions: protein: recombinant; tags: N-terminal GST; dsDNA, one strand shown
Sequence of ETV5 (P41161 whole entry): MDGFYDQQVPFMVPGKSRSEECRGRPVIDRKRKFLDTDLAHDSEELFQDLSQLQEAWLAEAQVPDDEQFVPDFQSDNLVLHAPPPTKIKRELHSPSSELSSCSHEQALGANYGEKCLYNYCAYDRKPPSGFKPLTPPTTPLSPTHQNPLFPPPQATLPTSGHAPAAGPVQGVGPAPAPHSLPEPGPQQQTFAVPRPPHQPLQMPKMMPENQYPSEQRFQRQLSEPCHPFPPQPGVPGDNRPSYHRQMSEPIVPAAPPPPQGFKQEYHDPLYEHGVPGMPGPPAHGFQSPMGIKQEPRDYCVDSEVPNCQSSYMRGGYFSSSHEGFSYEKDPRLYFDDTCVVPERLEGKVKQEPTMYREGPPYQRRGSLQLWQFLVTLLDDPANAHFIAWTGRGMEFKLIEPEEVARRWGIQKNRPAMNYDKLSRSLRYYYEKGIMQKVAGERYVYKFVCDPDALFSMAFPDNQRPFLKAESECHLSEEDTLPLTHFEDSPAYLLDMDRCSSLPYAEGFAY
Procedure, shortened: as §1

HSF1 = HSF1 (Homo sapiens, UniProt Q00613 1-529); conditions: protein: recombinant; tags: N-terminal GST; chain copies: 3; dsDNA, one strand shown
Sequence of HSF1 (Q00613 whole entry): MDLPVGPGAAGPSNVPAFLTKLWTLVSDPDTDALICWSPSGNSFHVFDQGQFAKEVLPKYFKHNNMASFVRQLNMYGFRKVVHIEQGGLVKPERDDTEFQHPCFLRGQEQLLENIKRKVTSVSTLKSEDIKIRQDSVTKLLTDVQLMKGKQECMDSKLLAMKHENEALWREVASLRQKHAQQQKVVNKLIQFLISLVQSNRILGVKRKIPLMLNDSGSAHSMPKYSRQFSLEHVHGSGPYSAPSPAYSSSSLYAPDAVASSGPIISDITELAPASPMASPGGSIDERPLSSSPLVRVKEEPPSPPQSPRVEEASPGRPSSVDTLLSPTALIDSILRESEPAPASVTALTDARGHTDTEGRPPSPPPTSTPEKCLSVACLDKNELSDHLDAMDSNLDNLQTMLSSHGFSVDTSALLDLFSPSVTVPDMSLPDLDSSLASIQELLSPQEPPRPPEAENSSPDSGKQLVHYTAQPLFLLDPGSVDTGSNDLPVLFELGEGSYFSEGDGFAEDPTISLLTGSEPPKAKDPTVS
Procedure, shortened: as §1

SPIC = target: T8, SPIC (Homo sapiens, UniProt Q8N5J4 1-248); conditions: protein: recombinant; tags: N-terminal GST; dsDNA, one strand shown
T8 sequence: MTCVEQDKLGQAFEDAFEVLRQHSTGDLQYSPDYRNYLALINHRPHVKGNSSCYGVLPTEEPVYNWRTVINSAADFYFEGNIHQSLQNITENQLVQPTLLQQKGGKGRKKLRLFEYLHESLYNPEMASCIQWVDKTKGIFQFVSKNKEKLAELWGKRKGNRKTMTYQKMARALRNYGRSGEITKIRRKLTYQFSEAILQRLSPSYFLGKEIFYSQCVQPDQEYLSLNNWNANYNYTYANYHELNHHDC
Procedure, shortened: as §1

ELF4 = ELF4 (Homo sapiens, UniProt Q99607 1-663); conditions: protein: recombinant; tags: N-terminal GST; dsDNA, one strand shown
Sequence of ELF4 (Q99607 whole entry): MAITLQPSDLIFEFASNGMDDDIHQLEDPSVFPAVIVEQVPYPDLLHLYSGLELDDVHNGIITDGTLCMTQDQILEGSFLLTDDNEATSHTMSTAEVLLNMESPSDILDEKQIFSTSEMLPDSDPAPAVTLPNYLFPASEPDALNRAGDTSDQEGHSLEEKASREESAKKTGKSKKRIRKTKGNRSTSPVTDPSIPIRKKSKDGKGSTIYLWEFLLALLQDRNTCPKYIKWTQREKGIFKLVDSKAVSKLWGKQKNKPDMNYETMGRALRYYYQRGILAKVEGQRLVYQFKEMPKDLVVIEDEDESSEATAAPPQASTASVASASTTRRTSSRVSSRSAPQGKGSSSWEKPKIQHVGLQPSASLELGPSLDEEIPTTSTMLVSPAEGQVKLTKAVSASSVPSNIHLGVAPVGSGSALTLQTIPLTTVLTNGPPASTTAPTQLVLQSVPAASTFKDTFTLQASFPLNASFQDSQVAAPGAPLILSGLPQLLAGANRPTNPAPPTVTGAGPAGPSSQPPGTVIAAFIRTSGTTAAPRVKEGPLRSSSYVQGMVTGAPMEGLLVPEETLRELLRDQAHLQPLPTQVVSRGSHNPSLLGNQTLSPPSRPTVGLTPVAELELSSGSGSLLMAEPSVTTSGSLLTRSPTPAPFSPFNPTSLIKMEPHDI
Procedure, shortened: as §1

ELK4 = target: T9, ELK4 (Homo sapiens, UniProt P28324-2 1-405); conditions: protein: recombinant; tags: N-terminal GST; dsDNA, one strand shown
T9 sequence: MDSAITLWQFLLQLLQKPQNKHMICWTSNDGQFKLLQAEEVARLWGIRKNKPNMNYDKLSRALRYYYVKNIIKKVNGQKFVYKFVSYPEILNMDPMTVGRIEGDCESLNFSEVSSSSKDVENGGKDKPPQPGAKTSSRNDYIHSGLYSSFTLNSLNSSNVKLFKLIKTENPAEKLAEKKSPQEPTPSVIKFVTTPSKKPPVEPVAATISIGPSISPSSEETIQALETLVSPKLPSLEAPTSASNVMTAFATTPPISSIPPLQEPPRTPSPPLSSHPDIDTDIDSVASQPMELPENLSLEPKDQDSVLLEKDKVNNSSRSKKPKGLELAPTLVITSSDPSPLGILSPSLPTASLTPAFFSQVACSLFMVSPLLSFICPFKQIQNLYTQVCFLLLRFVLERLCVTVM
Procedure, shortened: as §1

ETV2 = target: T10, ETV2 (Homo sapiens, UniProt O00321 1-342); conditions: protein: recombinant; tags: N-terminal GST; dsDNA, one strand shown
T10 sequence: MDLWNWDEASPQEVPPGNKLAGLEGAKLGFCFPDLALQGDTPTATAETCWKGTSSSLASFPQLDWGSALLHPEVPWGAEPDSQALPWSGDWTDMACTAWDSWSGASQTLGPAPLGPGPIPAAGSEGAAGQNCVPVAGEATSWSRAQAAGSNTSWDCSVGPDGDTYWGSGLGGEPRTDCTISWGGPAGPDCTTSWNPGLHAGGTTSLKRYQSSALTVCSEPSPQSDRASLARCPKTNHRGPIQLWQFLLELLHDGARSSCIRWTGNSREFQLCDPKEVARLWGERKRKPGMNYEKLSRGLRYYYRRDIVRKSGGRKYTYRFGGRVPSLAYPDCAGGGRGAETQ
Procedure, shortened: as §1

ELF3 = target: T11, ELF3 (Homo sapiens, UniProt P78545 1-371); conditions: protein: recombinant; tags: N-terminal GST; dsDNA, one strand shown
T11 sequence: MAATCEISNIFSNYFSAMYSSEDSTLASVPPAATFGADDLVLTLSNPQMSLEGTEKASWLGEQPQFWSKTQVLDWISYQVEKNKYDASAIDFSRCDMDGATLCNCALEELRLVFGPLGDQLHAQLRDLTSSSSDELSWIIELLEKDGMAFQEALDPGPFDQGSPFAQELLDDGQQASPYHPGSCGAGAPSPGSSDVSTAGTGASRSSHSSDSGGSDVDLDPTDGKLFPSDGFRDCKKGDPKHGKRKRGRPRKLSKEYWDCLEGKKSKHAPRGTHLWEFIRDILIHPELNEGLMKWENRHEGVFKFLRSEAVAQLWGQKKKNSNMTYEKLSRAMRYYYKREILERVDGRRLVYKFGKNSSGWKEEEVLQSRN
Procedure, shortened: as §1

CRX = CRX (Homo sapiens, UniProt O43186 1-299); conditions: protein: recombinant; tags: N-terminal GST; dsDNA, one strand shown
Sequence of CRX (O43186 whole entry): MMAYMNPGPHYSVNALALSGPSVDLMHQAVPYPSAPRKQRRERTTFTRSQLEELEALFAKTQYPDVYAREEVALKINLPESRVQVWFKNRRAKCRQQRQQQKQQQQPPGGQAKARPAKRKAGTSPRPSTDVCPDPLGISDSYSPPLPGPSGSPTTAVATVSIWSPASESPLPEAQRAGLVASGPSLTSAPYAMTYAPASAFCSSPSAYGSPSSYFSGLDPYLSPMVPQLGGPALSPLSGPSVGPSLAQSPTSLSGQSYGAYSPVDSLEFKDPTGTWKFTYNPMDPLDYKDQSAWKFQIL
Procedure, shortened: as §1

ETV1 = ETV1 (Homo sapiens, UniProt P50549 1-477); conditions: protein: recombinant; tags: N-terminal GST; dsDNA, one strand shown
Sequence of ETV1 (P50549 whole entry): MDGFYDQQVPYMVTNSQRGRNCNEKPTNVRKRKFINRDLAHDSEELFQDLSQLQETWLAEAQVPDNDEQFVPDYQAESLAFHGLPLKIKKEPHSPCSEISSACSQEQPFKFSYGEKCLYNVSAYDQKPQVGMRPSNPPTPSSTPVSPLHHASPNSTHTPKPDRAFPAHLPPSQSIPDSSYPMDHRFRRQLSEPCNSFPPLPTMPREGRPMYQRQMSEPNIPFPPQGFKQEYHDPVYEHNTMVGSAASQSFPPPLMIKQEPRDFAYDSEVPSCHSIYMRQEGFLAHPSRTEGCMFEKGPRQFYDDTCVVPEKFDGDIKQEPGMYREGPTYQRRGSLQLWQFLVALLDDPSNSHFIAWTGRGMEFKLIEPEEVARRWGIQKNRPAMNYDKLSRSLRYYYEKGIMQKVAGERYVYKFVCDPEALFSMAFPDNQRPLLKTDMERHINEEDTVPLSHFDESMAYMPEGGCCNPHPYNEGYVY
Procedure, shortened: as §1

With CCCCTC the binding signal (FLI1) was 1.48 fold enrichment (6-mer frequency, TF over GST control), the binding signal (ELK1) was 1.29 fold enrichment (6-mer frequency, TF over GST control) and the binding signal (GABPA) was 1.45 fold enrichment (6-mer frequency, TF over GST control). For the same sequence, the binding signal (ERG) was 1.28 fold enrichment (6-mer frequency, TF over GST control), the binding signal (ELF1) was 1.43 fold enrichment (6-mer frequency, TF over GST control) and the binding signal (EHF) was 1.31 fold enrichment (6-mer frequency, TF over GST control). The binding signal (SPI1) was 1.39 fold enrichment (6-mer frequency, TF over GST control), the binding signal (SPIB) was 1.55 fold enrichment (6-mer frequency, TF over GST control) and the binding signal (ELK3) was 1.37 fold enrichment (6-mer frequency, TF over GST control). For the same sequence, the binding signal (FEV) was 1.41 fold enrichment (6-mer frequency, TF over GST control), the binding signal (ETV5) was 1.37 fold enrichment (6-mer frequency, TF over GST control) and the binding signal (HSF1) was 1.13 fold enrichment (6-mer frequency, TF over GST control). The binding signal (SPIC) was 1.17 fold enrichment (6-mer frequency, TF over GST control), the binding signal (ELF4) was 1.48 fold enrichment (6-mer frequency, TF over GST control) and the binding signal (ELK4) was 1.5 fold enrichment (6-mer frequency, TF over GST control). The binding signal (ETV2) was 1.49 fold enrichment (6-mer frequency, TF over GST control), the binding signal (ELF3) was 1.35 fold enrichment (6-mer frequency, TF over GST control) and the binding signal (CRX) was 1.14 fold enrichment (6-mer frequency, TF over GST control). The binding signal (ETV1) was 1.51 fold enrichment (6-mer frequency, TF over GST control).
